These results are taken from ChEMBL document CHEMBL3988442, “University of Dundee, Small-Polar-MMV Screening Library” (2021).

Structures are written as SMILES. The whole screen tested about 48,000 compounds, of which about 13,000 (27%) showed an effect of 50% or more. This is one part of the list.

The experiment has as its system Wolbachia pipientis. In words: Anti-Wolbachia Cell-Based Screen. The note with it: 5 µM. Details: scale not given: in the data most compounds retested in dose-response had high values. In kind it is functional.
Regarding `O=C1c2cccnc2OC(CN2CCOCC2)CN1Cc1cccs1` (stereo unspecified), the “Percent Effect” value came out at 106%. Regarding `Cc1cc(NCCn2cccn2)n2ncnc2n1`, the “Percent Effect” value is -4.993%. Next, `Cc1cccc(CN2CCS(=O)(=O)[C@@H]3CCN(C(=O)C4CC4)CC[C@@H]32)n1.O=C(O)C(F)(F)F`: 4.108%; `COCCNC(=O)CSCc1nc(O)c2cc(C(C)C)sc2n1`: -3.697%; `C[C@]1(O)CCN(Cc2c[nH]cn2)C[C@@H]1Oc1cccc(F)c1`: 125.6%.

As to `Cc1ccc(-c2nc(CN3CCCC(Cn4cncn4)C3)co2)cc1` (stereo unspecified), the “Percent Effect” value came out at 142.7%. The same measure for `COCCC(=O)N1CCC(c2cc(O)n(C)n2)C1` (stereo unspecified): 94.23%; for `COCc1nc(CNC2CSCCSC2)no1`: 8.788%; for `CCc1ncc2c(n1)CN(CCCOc1ccc(C#N)cc1)CC2`: -6.685%. As for `CC(C)N(Cc1nccn1C)C(=O)c1cc(Cl)c[nH]c1=O`, the “Percent Effect” value was -15.2%.

With `Cc1nc(N2CCCC2)nc2c1CCN(C(=O)CN(C)C)CC2.O=C(O)C(F)(F)F`, the “Percent Effect” value is on record as -8.605%. Take `Cn1c2c(c(=O)n1C)CN(S(=O)(=O)c1cccs1)CCC2`: the “Percent Effect” value is reported as -5.821%. Next, `Cc1noc(C)c1CN1CCN(C(C)c2nc(C3CC3)no2)CC1` (stereo unspecified): 133.7%. Next, `Nc1cc(CCC2CN(Cc3ccc(C(=O)O)cc3)CCO2)ccn1` (stereo unspecified): 7.558%; `CC1CN(CC(=O)Nc2ccncc2)CCN1c1nccs1` (stereo unspecified): 150.9%. Next, `CCOc1ccc(N(CCC#N)C(=O)c2ccc(OC)nc2)cc1`: 22.48%; `COCC1CN(c2ncc(F)cn2)Cc2cnn(C)c21.O=C(O)C(F)(F)F.O=C(O)C(F)(F)F` (stereo unspecified): 94.8%; `CN1CCC(CCc2ccnc(Nc3cnccn3)c2)CC1`: 95.48%. Turning to `COc1ccc(C)c2c1N(C(=O)c1cnc3onc(C)c3c1)CCC2`, the “Percent Effect” value is given as 2.409%.

On to `COCC(=O)Nc1ccc(Sc2nncn2C)c(Cl)c1`, for which the “Percent Effect” value amounted to 2.363%. The same measure for `CCNc1ccc(-c2ccnc3c2ccn3C)nn1`: -1.559%. `CNC(=O)c1nc2c(s1)CCN(C(=O)c1cccnc1)CC2.O=C(O)C(F)(F)F`: the “Percent Effect” value is -13.23%. Next, `O=C(c1ccccn1)N1CCc2c(nc(N3CCCC3)[nH]c2=O)C1`: -8.561%. Consider `Cc1cc(C(=O)N2CCc3ncnc(-c4cnn(C)c4)c3CC2)c(C)o1`, for which the “Percent Effect” value is on record as 88.25%. The same measure for `CN(C)c1ccc(CC(=O)N[C@@H]2CCNC[C@H]2O)cc1`: -6.485%. The same measure for `CCOCCN1CCCC(c2cc(C(N)=O)[nH]n2)C1` (stereo unspecified): -3.243%. In the case of `CCOCCCNC(=O)CN(c1cccc(F)c1)S(C)(=O)=O`, the “Percent Effect” value is on record as 112.7%. `N#Cc1ccnc(N2CCN(CC(O)c3cc(F)ccc3F)CC2)c1` (stereo unspecified): the “Percent Effect” value is -0.2819%. The same measure for `CCc1ccc(C(C)NCc2nccn2Cc2ccccc2)o1` (stereo unspecified): -9.423%. The same measure for `N#Cc1cnc(NCc2ccc(C(=O)NC3CC3)cc2)c(Cl)c1`: -6.229%; for `O=C(c1cnccn1)N1CCCC(Cn2cc(C3CCCC3)nn2)C1` (stereo unspecified): -14.19%.

With `Cc1cnn(CC2CCCN2C(=O)Cc2n[nH]c3ccccc23)c1` (stereo unspecified), the “Percent Effect” value is 2.79%.

Turning to `Cc1cnn(CC2CCCN2C(=O)c2ccc(Cl)cc2F)c1` (stereo unspecified), the “Percent Effect” value is given as 130.9%. In the case of `CCn1ccnc1CN1CCN(CC(=O)NC(C)(C#N)C2CC2)CC1` (stereo unspecified), the “Percent Effect” value is -16.24%. On to `c1ccc(OCCSC2=NCCN2)cc1`, for which the “Percent Effect” value was -0.348%.

For the compound `Cc1cc(CN(C)C(=O)c2cc3c([nH]c2=O)CCCC3=O)no1`, the “Percent Effect” value was determined as -8.225%. With `Cc1cc(CNC(=O)c2cc(C(C)C)n(C)n2)ccc1S(C)(=O)=O`, the “Percent Effect” value is recorded as -6.268%. The same measure for `CCNC(=O)C1CCCN1S(=O)(=O)c1sc(=O)[nH]c1C` (stereo unspecified): -8.251%; for `Cc1ccc(N2Cc3c(CN(C)C)nn(C)c3C2)nn1`: -4.068%. For `CC(C)NC(=O)C(C(C)C)n1cnc2cc(F)c(F)cc21` (stereo unspecified), the “Percent Effect” value is -2.583%.

`O=C(NC1CCCC1)c1cc(Cn2cnc3ccccc32)on1`: the “Percent Effect” value is given as -23.61%. For `O=C(NC1CCN(C2CC2)CC1)NC1CCOc2ccc(Br)cc21` (stereo unspecified), the “Percent Effect” value worked out at 24.64%. Turning to `Cc1cc(C(=O)NCC2COCc3c(C)nnn3C2)no1` (stereo unspecified), the “Percent Effect” value is -12.47%. With `O=C(O)C(F)(F)F.O=C1CCC2(CCCN(C(=O)Cc3cccnc3)C2)N1` (stereo unspecified), the “Percent Effect” value was -30.04%. With `O=C1CC(c2cccnc2)C2(CCN(C(=O)N3CCOCC3)CC2)N1` (stereo unspecified), the “Percent Effect” value is given as 18.29%. The same measure for `Cc1cc(Nc2ccc3c(c2)CC(=O)N3)nc(C2CC2)n1`: -4.534%. In the case of `COc1ccccc1NC(=O)Cc1c(C)nc2c(c1C)c(=O)[nH]n2C`, the “Percent Effect” value is -0.4507%.

Regarding `O=C1[C@@H]2C[C@H](O)CCN2C(=O)CN1CCSc1ccccn1`, the “Percent Effect” value is 99.26%. The same measure for `CC(C)c1n[nH]c(C2CN(C(=O)c3csnn3)CCO2)n1` (stereo unspecified): 4.906%; for `CCS(=O)(=O)N1Cc2nccn2CC(Cn2cncn2)C1` (stereo unspecified): 101.6%.

As to `COc1cccc2c1OCC(C(=O)N1CCC(N3CCSCC3)CC1)C2` (stereo unspecified), the “Percent Effect” value is listed as -10.16%.
